Laboratory results taken from PubChem BioAssay (NCI).
“And” between values parts separate entries of the source, which are not always exact repeats. Equal entries are not always repeated. Compounds without any hit were thinned out: in the full panel of roughly 83,000, 20% have a hit.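 Single-dose data. Exposure time 48 hours. Values below 10 considered active.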 The source made the active and inactive calls.

Experiments:
Experiment in all cases: NCI-60 one-dose screen, 48 h (100 = growth as untreated, 0 = no growth, -100 = all killed)
MOLT-4 leukemia = conditions: 10 µM
SR leukemia = conditions: 10 µM
RPMI-8226 leukemia = conditions: 10 µM
OVCAR-8 ovarian = conditions: 10 µM
OVCAR-5 ovarian = conditions: 10 µM
OVCAR-4 ovarian = conditions: 10 µM
SK-OV-3 ovarian = conditions: 10 µM
IGROV1 ovarian = conditions: 10 µM
OVCAR-3 ovarian = conditions: 10 µM
HS 578T breast = conditions: 10 µM
NCI/ADR-RES ovarian = conditions: 10 µM
T-47D breast = conditions: 10 µM
BT-549 breast = conditions: 10 µM
MDA-MB-435 melanoma = conditions: 10 µM
SW-620 colon = conditions: 10 µM
MCF7 breast = conditions: 10 µM unless noted
HCT-116 colon = conditions: 10 µM
HCC-2998 colon = conditions: 10 µM
KM12 colon = conditions: 10 µM

Row | SMILES | growth (MOLT-4 leukemia) | growth (SR leukemia) | growth (RPMI-8226 leukemia) | growth (OVCAR-8 ovarian) | growth (OVCAR-5 ovarian) | growth (OVCAR-4 ovarian) | growth (SK-OV-3 ovarian) | growth (IGROV1 ovarian) | growth (OVCAR-3 ovarian) | growth (HS 578T breast) | growth (NCI/ADR-RES ovarian) | growth (T-47D breast) | growth (BT-549 breast) | growth (MDA-MB-435 melanoma) | growth (SW-620 colon) | growth (MCF7 breast) | growth (HCT-116 colon) | growth (HCC-2998 colon) | growth (KM12 colon)
1 | CCOP(=O)(OCC)C(O)c1ccccc1Cl (centres undefined) | 97.8% (inactive) | 93.2% (inactive) | 102% (inactive) | 100% (inactive) | 87.2% (inactive) | 106% (inactive) | 96.5% (inactive) | 93.5% (inactive) | 99.5% (inactive) | 106% (inactive) | 103% (inactive) | 89.1% (inactive) | 109% (inactive) | 119% (inactive) | 99.2% (inactive) | 103% (inactive) | 98.8% (inactive) | 102% (inactive) | –
2 | NC(=O)c1cc([N+](=O)[O-])c(Cl)c([N+](=O)[O-])c1 | -13.3% (active) | -3.5% (active) | -10.4% (active) | 85.1% (inactive) | 111% (inactive) | 71.8% (inactive) | 104% (inactive) | 102% (inactive) | – | 106% (inactive) | 111% (inactive) | 27.5% (inactive) | 113% (inactive) | 109% (inactive) | -85.2% (active) | 22.3% (inactive) | -79.3% (active) | 109% (inactive) | –
3 | COc1ccc(/C=C\[N+](=O)[O-])cc1OC | 85.7% (inactive) and 65.5% (inactive) | 16.6% (inactive) and -16.1% (active) | 20.7% (inactive) and -31.7% (active) | 73.9% (inactive) and 75.7% (inactive) | 110% (inactive) and 79.4% (inactive) | 73.7% (inactive) and 80.5% (inactive) | 106% (inactive) and 95.9% (inactive) | -5.78% (active) and 59.2% (inactive) | – | 71.2% (inactive) and 94.4% (inactive) | 91.3% (inactive) and 86.9% (inactive) | 62.8% (inactive) and 42.3% (inactive) | 92% (inactive) and 70.3% (inactive) | 12.3% (inactive) and 31.1% (inactive) | 37.7% (inactive) and 55.6% (inactive) | – | 13.2% (inactive) and 0.137% (active) | 61% (inactive) and 54.3% (inactive) | –
4 | Cc1cc([N+](=O)[O-])c2ccccc2[n+]1[O-] | -24.5% (active) | -10.2% (active) and -21.8% (active) | -23.6% (active) and -42.3% (active) | 9.55% (active) and -40.6% (active) | 20.9% (inactive) and 13.3% (inactive) | 84.1% (inactive) and 58.4% (inactive) | 7.72% (active) and 21.4% (inactive) | 46.8% (inactive) and 5.5% (active) | – | 8.5% (active) and -14.4% (active) | 7.18% (active) and 0.529% (active) | -6.69% (active) and -8.77% (active) | -36.6% (active) and -19.4% (active) | -53.1% (active) and -81.3% (active) | -10.5% (active) and -30% (active) | -11.2% (active) and 4.36% (active) | -26.4% (active) and 0.608% (active) | -67.8% (active) and -90.8% (active) | –
5 | CC/C(=C/c1ccc(OC)cc1OC)[N+](=O)[O-] | 6.34% (active) | 2.47% (active) | -7.24% (active) | 18.4% (inactive) | 35.9% (inactive) | 93.7% (inactive) | 124% (inactive) | 39.6% (inactive) | – | 77.6% (inactive) | 41.8% (inactive) | -12.9% (active) | 37.1% (inactive) | 46% (inactive) | -20.1% (active) | 0.465% (active) | -58.8% (active) | 102% (inactive) | 25.5% (inactive)
6 | CC(Cc1ccc2c(c1)OCO2)NN (centres undefined) | 78.4% (inactive) | 91.6% (inactive) | 91.8% (inactive) | 97.7% (inactive) | 100% (inactive) | 106% (inactive) | 84.8% (inactive) | 100% (inactive) | – | 93.3% (inactive) | 98.5% (inactive) | 77.5% (inactive) | 96.7% (inactive) | – | 98.7% (inactive) | – | 85.4% (inactive) | 101% (inactive) | 103% (inactive)
7 | CN(C)CC1(N)C(=O)NC(=O)NC1=O | 99% (inactive) | 101% (inactive) | 100% (inactive) | 105% (inactive) | 97.8% (inactive) | 103% (inactive) | 98.2% (inactive) | 108% (inactive) | – | 98.1% (inactive) | 107% (inactive) | 89.4% (inactive) | 111% (inactive) | 103% (inactive) | 106% (inactive) | 90.9% (inactive) | 92.9% (inactive) | 99.4% (inactive) | –
8 | O=S(=O)(F)c1ccc(Cl)cc1 | 105% (inactive) | 107% (inactive) | 97.9% (inactive) | 102% (inactive) | 113% (inactive) | 115% (inactive) | 104% (inactive) | 113% (inactive) | – | – | 109% (inactive) | 105% (inactive) | 112% (inactive) | 108% (inactive) | 100% (inactive) | 102% (inactive) | 106% (inactive) | 83.2% (inactive) | 104% (inactive)
9 | NC(=O)c1cc([N+](=O)[O-])c(Cl)c([N+](=O)[O-])c1Cl | -15.3% (active) | -11.2% (active) | 9.48% (active) | -24.6% (active) | 78.2% (inactive) | -58.8% (active) | 101% (inactive) | 27.6% (inactive) | – | – | 20.4% (inactive) | -36.7% (active) | 68.3% (inactive) | 11.1% (inactive) | -79.9% (active) | -44.4% (active) | -39.2% (active) | 39.2% (inactive) | –
10 | COS(=O)(=O)c1ccccc1 | 85.4% (inactive) | 71.1% (inactive) | 89.9% (inactive) | 101% (inactive) | 104% (inactive) | 110% (inactive) | 101% (inactive) | 120% (inactive) | – | 110% (inactive) | 107% (inactive) | 104% (inactive) | 107% (inactive) | 108% (inactive) | 108% (inactive) | 99.5% (inactive) | 102% (inactive) | 101% (inactive) | 104% (inactive)
11 | COc1cc2c(c(OC)c1OC)-c1ccc(O)c(=O)cc1[C@@H](NC(C)=O)CC2 | 46.6% (inactive) | 30.1% (inactive) | 40.9% (inactive) | 36.7% (inactive) | 70.1% (inactive) | 46.5% (inactive) | 66.9% (inactive) | 51.9% (inactive) | – | – | 74.3% (inactive) | 18.4% (inactive) | 59.9% (inactive) | 45.6% (inactive) | 50.2% (inactive) | – | 26.1% (inactive) | 66.9% (inactive) | –
12 | COc1cc([N+](=O)[O-])c2ncccc2c1[N+](=O)[O-] | 26% (inactive) | 25.7% (inactive) | 45.8% (inactive) | 69.8% (inactive) | 124% (inactive) | 47.5% (inactive) | 91.5% (inactive) | 23.1% (inactive) | – | 79.4% (inactive) | 81.7% (inactive) | 50.9% (inactive) | 98.2% (inactive) | 44.8% (inactive) | -61.5% (active) | – | 14.4% (inactive) | 102% (inactive) | –
13 | Oc1c(I)cc(I)cc1I | 98.9% (inactive) | 101% (inactive) | 94% (inactive) | 101% (inactive) | 98.6% (inactive) | 104% (inactive) | 109% (inactive) | 112% (inactive) | – | 119% (inactive) | – | 103% (inactive) | – | 113% (inactive) | 107% (inactive) | 95.4% (inactive) | – | – | –
14 | CC(C)c1cc([N+](=O)[O-])cc([N+](=O)[O-])c1O | 98.2% (inactive) | 94.3% (inactive) | 116% (inactive) | 104% (inactive) | 107% (inactive) | 115% (inactive) | 100% (inactive) | 111% (inactive) | – | 101% (inactive) | 97.3% (inactive) | 97.3% (inactive) | 96.4% (inactive) | 108% (inactive) | 100% (inactive) | 93.3% (inactive) | 103% (inactive) | 87.4% (inactive) | –
15 | Oc1ccccc1-c1ccccc1 | 90.1% (inactive) and 93.8% (inactive) | 92% (inactive) and 87.9% (inactive) | 98.7% (inactive) and 93.2% (inactive) | 100% (inactive) and 98% (inactive) | 105% (inactive) and 109% (inactive) | 108% (inactive) and 104% (inactive) | 92.2% (inactive) and 102% (inactive) | 97.9% (inactive) and 107% (inactive) | – | 104% (inactive) and 120% (inactive) | 99.9% (inactive) and 110% (inactive) | 94% (inactive) | 111% (inactive) and 96.9% (inactive) | 107% (inactive) and 111% (inactive) | 109% (inactive) and 103% (inactive) | 98.1% (inactive) and 94.1% (inactive) | 109% (inactive) and 96.6% (inactive) | 92.7% (inactive) | 102% (inactive) and 109% (inactive)
